Test results taken from the supplement of paper PMC9694430.

Assays:
Test in all cases: thermal shift delta Tm vs DMSO control; higher = stronger stabilization (binding)
Conditions in all cases: 12.5 µM; protein concentration 2 µM
LOC_OS04G57630-cb004 = system: LOC_OS04G57630-cb004
Summary of the method: (§1)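 Thermal shift values come from differential scanning fluorimetry on purified rice kinase domains made in E. coli, with melting temperatures obtained from Boltzmann fits. Samples of 19.5 μl held 2 μM kinase, 100 mM potassium phosphate pH 7.5, 150 mM NaCl, 10% glycerol, 5 × SYPRO Orange and compound in DMSO, and were heated from 25°C to 95°C at 0.05°C/s. Each shift is a triplicate mean relative to the DMSO-only protein sample.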

LOC_OS05G07850-cb002 = system: LOC_OS05G07850-cb002
Summary of the method: as §1

LOC_OS05G16824-cb004 = system: LOC_OS05G16824-cb004
Summary of the method: as §1

LOC_OS05G28520-cb001 = system: LOC_OS05G28520-cb001
Summary of the method: as §1

LOC_OS05G30820-cb001 = system: LOC_OS05G30820-cb001
Summary of the method: as §1

LOC_OS05G43570-cb004 = system: LOC_OS05G43570-cb004
Summary of the method: as §1

LOC_OS06G16330-cb003 = system: LOC_OS06G16330-cb003
Chain of LOC_OS06G16330-cb003 (as listed by the source): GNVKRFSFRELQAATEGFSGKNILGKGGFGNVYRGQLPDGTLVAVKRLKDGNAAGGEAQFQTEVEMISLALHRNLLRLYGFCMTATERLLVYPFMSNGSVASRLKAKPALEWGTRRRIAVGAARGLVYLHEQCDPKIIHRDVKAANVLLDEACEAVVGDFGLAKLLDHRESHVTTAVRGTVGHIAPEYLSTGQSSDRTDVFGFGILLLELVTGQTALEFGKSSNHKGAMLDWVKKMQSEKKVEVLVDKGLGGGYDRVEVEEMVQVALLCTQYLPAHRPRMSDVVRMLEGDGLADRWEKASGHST
Summary of the method: as §1

LOC_OS06G22820-cb001 = system: T1, LOC_OS06G22820-cb001
T1 sequence (whole entry): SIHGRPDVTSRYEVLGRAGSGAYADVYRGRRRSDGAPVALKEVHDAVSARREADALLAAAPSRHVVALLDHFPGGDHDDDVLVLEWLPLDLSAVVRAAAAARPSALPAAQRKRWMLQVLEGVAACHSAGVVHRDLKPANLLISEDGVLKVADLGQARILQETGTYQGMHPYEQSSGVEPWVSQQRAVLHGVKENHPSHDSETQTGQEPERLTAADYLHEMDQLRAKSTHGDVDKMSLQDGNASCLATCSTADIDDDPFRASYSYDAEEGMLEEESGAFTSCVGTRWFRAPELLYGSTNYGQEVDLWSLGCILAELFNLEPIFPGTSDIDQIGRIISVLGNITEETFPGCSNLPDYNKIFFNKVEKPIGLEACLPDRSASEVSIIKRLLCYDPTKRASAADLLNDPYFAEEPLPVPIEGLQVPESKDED
Summary of the method: as §1

LOC_OS07G06570-cb004 = system: LOC_OS07G06570-cb004
Summary of the method: as §1

LOC_OS07G07230-cb001 = system: LOC_OS07G07230-cb001
Summary of the method: as §1
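Note: purified Escherichia coli-expressed rice kinase domain construct.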

SMILES	thermal shift delta Tm (LOC_OS04G57630-cb004) [°C]	thermal shift delta Tm (LOC_OS05G07850-cb002) [°C]	thermal shift delta Tm (LOC_OS05G16824-cb004) [°C]	thermal shift delta Tm (LOC_OS05G28520-cb001) [°C]	thermal shift delta Tm (LOC_OS05G30820-cb001) [°C]	thermal shift delta Tm (LOC_OS05G43570-cb004) [°C]	thermal shift delta Tm (LOC_OS06G16330-cb003) [°C]	thermal shift delta Tm (LOC_OS06G22820-cb001) [°C]	thermal shift delta Tm (LOC_OS07G06570-cb004) [°C]	thermal shift delta Tm (LOC_OS07G07230-cb001) [°C]
CN1CCN(Cc2ccc(NC(=O)Nc3ccc(Oc4ccnc(N)n4)cc3)cc2C(F)(F)F)CC1	6.19	11.9	-5.04	0.9	0.74	1.72	5.38	0.66	0.91	-1.04
COc1cc(Nc2c(C#N)cnc3cc(OCCCN4CCN(C)CC4)c(OC)cc23)c(Cl)cc1Cl [Bosutinib (SKI-606)]	-0.3	0.13	-0.71	0.48	0.5	0.48	-0.26	0.74	0.61	0.26
CCN(CC)CCCC(C)Nc1nc(C)cc(Nc2ccc3nc(C)cc(N)c3c2)n1 (stereo not given)	-0.27	-0.09	-1.91	0.14	0.63	0.55	-0.04	0.19	1.53	0.49
Cc1ncc(CCCN(C)C)cc1Nc1ncc2c(n1)-c1ccc(C(F)(F)F)cc1NC(=S)C2	-0.2	-0.13	3.13	0.71	0.52	0.48	0.15	0.79	1.65	0.32
CC#CC(=O)N1CCC[C@H]1c1nc(-c2ccc(C(=O)Nc3ccccn3)cc2)c2c(N)nccn12 [Acalabrutinib (ACP-196)]	0.54	1.21	-2.72	0.31	0.59	0.02	0.81	0.52	1.01	0.32
Cn1ncc(Cl)c1-c1cc(C(=O)N[C@H](CN)Cc2ccc(F)c(F)c2)oc1Cl	0.39	1.08	2.91	1.26	0.24	1.04	1.15	0.82	-0.35	-0.13
COc1ccc2c(c1)[C@]1(C[C@H]1c1ccc3c(/C=C/c4ccc(CN5C[C@@H](C)O[C@@H](C)C5)cc4)n[nH]c3c1)C(=O)N2	7.27	12.3	9.09	0.02	-0.63	0.5	11.6	0.46	0.63	-0.28
N#Cc1c(O)c2c(-c3ccc(-c4ccccc4O)cc3)csc2[nH]c1=O	0.93	0.59	-0.44	1.06	0.78	1.18	1.03	0.91	1.2	0.19
CCc1cc(Nc2nccc(-c3c(-c4ccc(OC)c(C(=O)Nc5c(F)cccc5F)c4)nc4ccccn34)n2)c(OC)cc1N1CCC(N2CCN(S(C)(=O)=O)CC2)CC1	-0.18	0.07	-0.08	1.11	0.41	0.31	-0.08	0.94	0.75	0.69
COC(=O)[C@]12CCC(C)(C)C[C@H]1[C@H]1C(=O)C=C3[C@@]4(C)C=C(C#N)C(=O)C(C)(C)[C@@H]4CC[C@@]3(C)[C@]1(C)CC2 [Bardoxolone Methyl]	-4.85	-6.24	-7.05	-4.77	0.07	-2.54	-3.91	0.1	0.47	0.11
Cc1cc(Nc2cc(CN3CCOCC3)c3nc(C)c(Cc4ccc(Cl)cc4F)n3n2)n[nH]1	1.33	11.1	6.97	1.47	1.14	0.39	9.97	-0.03	0.22	-0.28
CC(C)n1ncnc1-c1cn2c(n1)-c1ccc(O[C@@H](C)C(N)=O)cc1OCC2	-0.03	-0.96	-0.54	0.38	0.25	0.23	-0.02	0.43	0.88	0.22
COc1cc(OC)cc(-c2cc3cnc(N)nc3nc2NC(=O)NC(C)(C)C)c1	0.07	1.66	-1.45	-0.04	0.11	0.05	-0.44	0.29	1.06	1
O=C1CCc2c(Oc3ccc4c(c3)[C@@H]3[C@H](O4)[C@H]3c3nc4cc(C(F)(F)F)ccc4[nH]3)ccnc2N1 [Lifirafenib (BGB-283)]	5.81	9.47	-0.92	0.64	0.42	1.09	2.37	1.16	1.23	-0.15
NC[C@@](O)(c1ccc(Cl)cc1)c1ccc(-c2cn[nH]c2)cc1	0.11	1.75	0.67	0.5	0.47	2.11	0.77	0.65	0.91	0.04
CC(=O)Nc1cccc(-n2c(=O)n(C3CC3)c(=O)c3c(Nc4ccc(I)cc4F)n(C)c(=O)c(C)c32)c1	0.23	0.88	-0.98	0.48	0.42	0.15	-0.52	0.44	0.26	-0.16
C[C@@H]1COCCN1c1cc(=O)n2c(n1)N(Cc1cncc(Cl)c1)[C@H](C(F)(F)F)CC2	0.52	-0.08	-0.52	1.37	0.35	0.36	-0.04	0.75	1.02	-0.12

SMILES	thermal shift delta Tm (LOC_OS04G57630-cb004) [°C]	thermal shift delta Tm (LOC_OS05G07850-cb002) [°C]	thermal shift delta Tm (LOC_OS05G16824-cb004) [°C]	thermal shift delta Tm (LOC_OS05G28520-cb001) [°C]	thermal shift delta Tm (LOC_OS05G30820-cb001) [°C]	thermal shift delta Tm (LOC_OS05G43570-cb004) [°C]	thermal shift delta Tm (LOC_OS06G16330-cb003) [°C]	thermal shift delta Tm (LOC_OS06G22820-cb001) [°C]	thermal shift delta Tm (LOC_OS07G06570-cb004) [°C]	thermal shift delta Tm (LOC_OS07G07230-cb001) [°C]
CS(=O)(=O)N1CCN(Cc2cc3nc(-c4cccc5[nH]ncc45)nc(N4CCOCC4)c3s2)CC1 [Pictilisib (GDC-0941)]	-0.38	5.5	0.86	0.48	0.36	0.46	0.57	0.43	0.46	0.23
CNc1nc(-c2ccc3c(N)n[nH]c3c2)cc(N2C[C@@H](C(=O)NC3CCCCC3)CC[C@H]2C)n1	0.37	2.19	-1.52	0.81	0.31	0.65	0.1	0.79	1.92	0.33
O=c1ncn2nc(Sc3ccc(F)cc3F)ccc2c1-c1c(Cl)cccc1Cl	0.07	0.12	0.83	0.17	0.49	0.49	-0.01	0.66	0.75	0.14
COc1ccc(CC(=O)Nc2nc3c(s2)CCc2ccccc2-3)cc1OC	0.43	1.41	2.09	0.12	0.13	0.04	-0.23	0.35	1.1	0.06
C[C@@H]1CN(C(=O)c2ccc(NC(=O)c3cc(O[C@H](C)c4c(Cl)ccc(F)c4Cl)c(N)nn3)cc2)C[C@H](C)N1 [Ensartinib (X-396)]	4.75	7.81	5.94	0.56	0.45	0.3	13.8	0.22	0.36	0.35
Cc1ccc(NC(=O)c2ccc(CN3CCN(C)CC3)cc2)cc1Nc1nc(-c2cccnc2)cs1 [Masitinib (AB1010)]	-0.19	0.62	-4.62	0.59	0.34	0.52	-0.18	0.52	0.98	0.23
Cc1cc(Nc2nc(N[C@@H](C)c3ccc(F)cc3)c(C#N)cc2F)n[nH]1	0.47	11.9	8.62	-0.1	1.2	0.67	8.11	-0.41	0.19	0.12
CC(C)(C)c1cc(NC(=O)Nc2ccc(Oc3ccnc4[nH]c(=O)cnc34)cc2F)n(-c2ccccc2)n1	10.3	12.5	0.62	0.57	0.39	0.48	5.36	0.49	1.22	-0.1
CN1CCN(c2ccc(C(=O)Nc3n[nH]c4ccc(Cc5cc(F)cc(F)c5)cc34)c(NC3CCOCC3)c2)CC1 [Entrectinib (RXDX-101)]	2.05	10.2	5.23	3.71	0.38	0.47	8.44	0.27	0.88	0.63
C[C@H](Nc1ncnc2nc[nH]c12)c1cc2cccc(Cl)c2c(=O)n1-c1ccccc1 [Duvelisib (IPI-145, INK1197)]	-0.24	0.17	0.84	0.82	0.45	0.49	0.28	0.69	0.07	12.2
CC[C@H](CO)Nc1nc(NCc2ccccc2)c2ncn(C(C)C)c2n1 [Roscovitine (Seliciclib,CYC202)]	-0.29	0.09	-1.49	0.43	0.33	0.28	0.01	0.63	0.88	0.44
COc1cc2c(cc1OC)[C@@H]1C(=O)c3ccc4c(c3O[C@@H]1CO2)C=CC(C)(C)O4 [Deguelin]	0.18	-0.44	-0.75	-0.03	-0.19	0.47	-0.59	0.97	0.49	-0.57
Cc1nc(-c2cn3c(n2)-c2ccc(-c4cnn(C(C)(C)C(N)=O)c4)cc2OCC3)n(C(C)C)n1 [Taselisib (GDC 0032)]	0.16	0.89	0.74	0.19	0.59	0.36	-0.08	0.16	1.28	0.87
CC[C@@](C)(Nc1ccnc(-c2c[nH]c3ncccc23)n1)C(=O)NCC(F)(F)F [Decernotinib (VX-509)]	0.07	9.28	2.45	0.87	0.49	0.57	8.57	0.47	0.54	0.24
Cc1n[nH]c2ncc(C(=O)N3CCC[C@H]3c3ccc(Cl)cc3)cc12	0.01	0.81	-6.54	0.03	0.26	0.19	0.11	0.56	1.74	0.45
C=CC(=O)Nc1cccc(Oc2nc(Nc3ccc(N4CCN(C)CC4)cc3OC)ncc2Cl)c1	-0.7	8.75	-3.25	0.26	0.41	0.58	-0.17	0.37	0.31	0.24
Cc1ccc(CNc2ncnc3ccc(-c4ccc(CO)o4)cc23)o1	2.38	4.33	-5.36	-0.16	0.29	0.04	2.56	0.43	1.5	0.62
